We go through 21 compounds from the supplement of paper PMC5919970.

The test system of the experiment is TYKNU. As to the kind of experiment: fractional viability relative to vehicle; TYKNU is a high-grade serous ovarian cancer line; higher = less growth inhibition. The settings on record: 72 h, genotype: OPA1 knockout (sgOPA1 #2). A digest of the protocol:
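TYKNU control cells or lentiCRISPRv2 knockout derivatives were seeded at 500 cells per well into drug-stamped 384-well plates holding a ~2100-compound library at 2 or 10 μM, in duplicate. Cells were grown at 37 °C in 5% CO2 in RPMI 1640 with 10% FBS, and drug treatment lasted 72 h. Viability was read by Cell Titer Glo luminescence. Duplicate treatment wells were averaged and normalised to duplicate control wells from the same plate position.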

Counter-ions that a name gives are not always drawn. Whole data set: some 2,000 compounds, median “fractional viability relative to vehicle” near 0.92, cut for the lowest 2% near 0.11. The entries come from a sample that favours the lowest values as a whole.

Compound `CC(=O)Nc1cccc2c1c(Sc1ccc(Cl)cc1)c(C)n2CC(=O)O` returned a fractional viability (2uM) of 0.976 and a fractional viability (10uM) of 0.913.

On to `COc1cccc2c1C(=O)c1c(O)c3c(c(O)c1C2=O)C[C@@](O)(C(C)=O)C[C@@H]3O[C@H]1C[C@H](N)[C@H](O)[C@H](C)O1` [Daunorubicin HCl], for which the fractional viability was determined as 0.568 (2uM) and 0.108 (10uM).

Compound `CC(C)c1nc(N(C)S(C)(=O)=O)nc(-c2ccc(F)cc2)c1/C=C/[C@@H](O)C[C@@H](O)CC(=O)O` [Rosuvastatin Calcium] registered a fractional viability (2uM) of 1.06 and a fractional viability (10uM) of 1.07.

As to `Clc1cccc(CN=C2Nc3ccccc3NC23CCNCC3)c1` [Liproxstatin-1], the fractional viability came out at 0.816 (2uM) and 0.729 (10uM).

As to `O=C(O)CCCN1CCC(O[C@@H](c2ccc(Cl)cc2)c2ccccn2)CC1` [Bepotastine Besilate], the fractional viability came to 1.14 (2uM) and 0.923 (10uM).

Regarding `CC(=O)N1c2ccc(-c3ccc(C(=O)O)cc3)cc2[C@H](Nc2ccc(Cl)cc2)C[C@@H]1C`, the fractional viability is, setting by setting: (2uM) 0.529; (10uM) 0.337.

In the case of `CCN(CC)CCN(Cc1ccc(-c2ccc(C(F)(F)F)cc2)cc1)C(=O)Cn1c(SCc2ccc(F)cc2)nc(=O)c2c1CCC2`, the fractional viability worked out at 0.76 (2uM) and 0.0367 (10uM).

Turning to `CN(C)c1ccc(C(=C2C=CC(=[N+](C)C)C=C2)c2ccc(N(C)C)cc2)cc1` [Crystal Violet], the fractional viability (2uM) is 0.323 and the fractional viability (10uM) was 0.0953.

Regarding `COc1cc2ncnc(Oc3ccc(CC(=O)Nc4cnn(C(C)C)c4)cc3)c2cc1OC`, the fractional viability runs as follows: (2uM) 0.949; (10uM) 0.942.

For the compound `CC(C)(C)NS(=O)(=O)c1cncc(-c2cc(F)c3nc(N)nn3c2)c1`, the fractional viability (2uM) was determined as 1.04 and the fractional viability (10uM) came to 1.06.

With `O=C(O)C(Cc1c[nH]c2ccccc12)N1C(=O)c2ccccc2C1=O` (stereo not drawn), the fractional viability runs as follows: (2uM) 0.905; (10uM) 0.771.

In the case of `CCCCCCCCCCCCCCCCn1cc[n+](Cc2ccccc2)c1C`, the fractional viability is 0.363 (2uM) and 0.0434 (10uM).

On to `N#Cc1ccc(-c2c(-c3ncn[nH]3)sc(N3CCOCC3)c2C#N)c(F)c1`, for which the fractional viability is 0.737 (2uM) and 0.572 (10uM).

For `COC(=O)c1ccc2c(c1)NC(=O)/C2=C(\Nc1ccc(N(C)C(=O)CN2CCN(C)CC2)cc1)c1ccccc1` [Nintedanib (BIBF 1120)], the fractional viability reads like this: (2uM) 1.32; (10uM) 0.372.

Take `Cc1coc2c1C(=O)C(=O)c1c-2ccc2c1CCCC2(C)C` [Tanshinone IIA]: the fractional viability is, setting by setting: (2uM) 0.599; (10uM) 0.327.

Compound `Cc1ccc(Nc2nccc(N(C)c3ccc4c(C)n(C)nc4c3)n2)cc1S(N)(=O)=O` [Pazopanib] had a fractional viability (2uM) of 1.14 and a fractional viability (10uM) of 0.605.

In the case of `CC(C)Nc1cc(-c2c[nH]c(C(=O)N[C@H](CO)c3cccc(Cl)c3)c2)c(Cl)cn1`, the fractional viability was determined as 0.453 (2uM) and 0.36 (10uM).

As to `C=CC(=O)N1C/C(=C\c2ccc([N+](=O)[O-])cc2)C(=O)/C(=C/c2ccc([N+](=O)[O-])cc2)C1`, the fractional viability runs as follows: (2uM) 0.0989; (10uM) 0.111.

For `CCn1c(=O)c(-c2ccc(-c3cncs3)cc2Cl)cc2cnc(Nc3ccc(N4CCN(C)CC4)cc3)nc21`, the fractional viability was found to be 0.914 (2uM) and 0.64 (10uM).

Consider `CC(C)NCC(O)COc1cccc2ccccc12` (stereo not drawn) [Propranolol HCl], for which the fractional viability came to 0.809 (2uM) and 1.12 (10uM).

Turning to `CCOc1nc2cccc(C(=O)O)c2n1Cc1ccc(-c2ccccc2-c2noc(=O)[nH]2)cc1` [Azilsartan], the fractional viability worked out at 0.997 (2uM) and 1.12 (10uM).
